# Data from ChEMBL document CHEMBL3988442, “University of Dundee, Small-Polar-MMV Screening Library” (2021).
# Hit rate of the full screen: of about 69,000 compounds, about 1,000 (1.4%) showed an effect of 50% or more. The full list was thinned out, with strong results kept by preference.
# Tested on: Leishmania donovani
# Assay: Leishmania intramacrophage assay
# Assay type: functional, organism-based
# Set-up: scale not given: in the data most compounds retested in dose-response had high values
smiles,measurement,setting,value
COCCCC(=O)N(C)c1ccc(F)c(Cl)c1,Percent Effect,"30.3 µM, […]",10.71%
O=c1oc(-c2ccc(F)cc2)nn1CN1CCCCC1,Percent Effect,30 µM,11.98%
COCCNC(=O)c1sc(Nc2ccc(Cl)cn2)nc1C,Percent Effect,"30 µM, 30.03 µM",-6.179%
COCC1CN(c2ccc(C)nn2)Cc2cnn(C)c21.O=C(O)C(F)(F)F.O=C(O)C(F)(F)F (stereo not drawn),Percent Effect,"30.3 µM, […]",1.62%
CCc1nc2c(N3CCC4(CC3)CC(=O)N(CC(C)C)C4)ncnc2o1,Percent Effect,"30.3 µM, […]",71.44%
CCc1nc2c(N3CCC4(CC3)CNC(=O)C4)ncnc2o1,Percent Effect,"30.3 µM, […]",11.46%
CCc1nc2c(N3CCC4(CC3)CC(=O)N(CC)C4)ncnc2o1,Percent Effect,"30.3 µM, […]",0.202%
CCOCC(=O)N1CCOCC2(CCN(c3ncccn3)C2)C1.O=C(O)C(F)(F)F (stereo not drawn),Percent Effect,"30.3 µM, […]",-3.02%
OCCC1CN(C2CCC2)CCN1C1CCCC1 (stereo not drawn),Percent Effect,"30 µM, 30.03 µM",24.92%
Clc1ccccc1CCN1CCN(c2ccc3nncn3n2)CC1,Percent Effect,30 µM,7.685%
O=C(CN1CCCC(c2ccn[nH]2)C1)N1CCCc2ccccc21 (stereo not drawn),Percent Effect,"30.3 µM, […]",-7.148%
O=C(CN1CCCC(c2ccn[nH]2)C1)Nc1nc2c(s1)CCCC2 (stereo not drawn),Percent Effect,"30.3 µM, […]",57.39%
Cc1cc(C2CCCN(CC(=O)Nc3nc4c(s3)CCC4)C2)n[nH]1 (stereo not drawn),Percent Effect,"30.3 µM, […]",34.8%
O=C(CN1CCCC(c2ccn[nH]2)C1)Nc1nncs1 (stereo not drawn),Percent Effect,"30.3 µM, […]",11.72%
O=C(CN1CCCC(c2ccn[nH]2)C1)Nc1nc2c(s1)CCC2 (stereo not drawn),Percent Effect,"30.3 µM, […]",51.08%
Cc1nnc(NC(=O)CN2CCCC(c3ccn[nH]3)C2)s1 (stereo not drawn),Percent Effect,"30.3 µM, […]",-18.19%
CN(C)CCN1C(=O)CC[C@@H]2[C@H]1CCN2C(=O)c1ccc(C#N)cc1.O=C(O)C(F)(F)F,Percent Effect,"30.3 µM, […]",2.551%
CCc1ccc(CN(CCCn2ccnc2)Cc2ccc(C)s2)o1.O=C(O)CC(O)(CC(=O)O)C(=O)O,Percent Effect,"30 µM, 30.03 µM",12.85%
Cc1ccc(CN(CCCn2ccnc2)Cc2c[nH]cn2)s1.O=C(O)CC(O)(CC(=O)O)C(=O)O,Percent Effect,"30 µM, 30.03 µM",29.23%
CC(NC(=O)N(C)Cc1ccsc1)c1ccc2c(c1)OCO2 (stereo not drawn),Percent Effect,"30 µM, 30.03 µM",29.16%
O=C(Nc1nncs1)NC1CCOc2ccccc21 (stereo not drawn),Percent Effect,"30 µM, 30.03 µM",-9.341%
Cn1cc(CN2CC[C@H]3O[C@@H](COCc4cccnc4)CC[C@H]32)cn1.O=C(O)C(F)(F)F.O=C(O)C(F)(F)F,Percent Effect,"30.3 µM, […]",18.07%
O=C(COc1ccccc1)NCC1CCN(Cc2ccsc2)CC1,Percent Effect,"30.3 µM, […]",8.301%
CCCS(=O)(=O)N1C[C@@H]2CN(Cc3ccoc3)CCO[C@@H]2C1.O=C(O)C(F)(F)F,Percent Effect,"30.3 µM, […]",15.12%
Cc1ccc(OCCCC(=O)Nc2nonc2C)cc1C,Percent Effect,"30.3 µM, […]",1.215%
Cc1ccsc1CCNC(=O)CCC(=O)NC1CCCC1,Percent Effect,"30.3 µM, […]",16.22%
Cc1ncsc1-c1nc(-c2cccc(CN3CCOCC3)c2)no1,Percent Effect,"30.3 µM, […]",19.67%
Cc1nnsc1-c1nnc2sc(C(C)C)nn12,Percent Effect,"30.3 µM, […]",39.28%
Cc1nnsc1-c1nnc2sc(C3CCC3)nn12,Percent Effect,"30.3 µM, […]",11.99%
Cc1nn2c(-c3snnc3C)nnc2s1,Percent Effect,"30.3 µM, […]",93.73%
CCN1CCN(Cc2ccnc(-c3cccnc3)n2)CC1.O=C(O)CC(O)(CC(=O)O)C(=O)O,Percent Effect,"30 µM, 30.03 µM",7.725%
Cc1ncsc1C(=O)N(C)Cc1ccsc1,Percent Effect,30 µM,23.48%
CCc1nc(NCC(=O)N2CCOCC2)c2c(n1)c(C)nn2CC,Percent Effect,"30 µM, 30.03 µM",6.056%
Cc1cc(NC(=O)NCC(C)N2CCc3ccccc32)no1 (stereo not drawn),Percent Effect,"30 µM, 30.03 µM",27.07%
CN(Cc1cccc(CCN)c1)Cc1cccc2ncccc12,Percent Effect,"30.3 µM, […]",68.5%
CN(Cc1cccnc1N)Cc1cccc2ncccc12,Percent Effect,"30.3 µM, […]",48.64%
CN(Cc1cccc(OCCO)c1)Cc1cccc2ncccc12,Percent Effect,"30.3 µM, […]",37.97%
CN(CCCc1cnn(C)c1)C(=O)C1CCC(=O)N(C2CCCC2)C1 (stereo not drawn),Percent Effect,"30.3 µM, […]",11.37%
COCCN1CCC(CNC(=O)C2(S(C)(=O)=O)CCCC2)CC1,Percent Effect,"30.3 µM, […]",19.2%
COCCN(C)C(C(=O)O)c1ccc(F)c(C)c1 (stereo not drawn),Percent Effect,"30.3 µM, […]",7.085%
CC(C)NC(=O)C1CN(Cc2ccc(F)cc2)CC12CCOCC2.O=C(O)C(F)(F)F (stereo not drawn),Percent Effect,"30.3 µM, […]",44.53%
Cl.NC(CC1CCCC1)c1ccccc1 (stereo not drawn),Percent Effect,"30.3 µM, […]",14.4%
NC(CC1CCCC1)c1ccc(Oc2ccccc2)cc1 (stereo not drawn),Percent Effect,"30.3 µM, […]",99.72%
OC(CN1CCN(CC2CCCCC2)CC1)c1ccccc1 (stereo not drawn),Percent Effect,"30.3 µM, […]",24.85%
CC(C)N(C)Cc1cc(=O)n2c(n1)CN(S(=O)(=O)C1CC1)CCC2.O=C(O)C(F)(F)F,Percent Effect,"30.3 µM, […]",28.49%
CC(C)N1CCO[C@@H]2CN(C(=O)NCc3ccccc3)CC[C@@H]2C1.O=C(O)C(F)(F)F,Percent Effect,"30.3 µM, […]",17.12%
CC(C)N1CCO[C@@H]2CN(C(=O)Cc3cccs3)CC[C@@H]2C1.O=C(O)C(F)(F)F,Percent Effect,"30.3 µM, […]",50.53%
CN1CCO[C@@H]2CN(C(=O)Cc3cccs3)CC[C@@H]2C1.O=C(O)C(F)(F)F,Percent Effect,"30.3 µM, […]",32.46%
CCOC(=O)c1nnc2ccccc2c1N1CCN(CC)CC1,Percent Effect,"30.3 µM, […]",18.05%
COc1ccc(-n2ccnc2-c2cnc(N(C)C)nc2)cc1OC,Percent Effect,"30.3 µM, […]",25.02%
CCS(=O)(=O)c1ccc(N2CCC(NC(C)=O)CC2)cc1,Percent Effect,"30 µM, 30.03 µM",-2.976%
CCS(=O)(=O)c1ccc(N2CCC(N)CC2)cc1,Percent Effect,"30.3 µM, […]",63.99%
CCS(=O)(=O)c1ccc(N2CCC(NC(=O)CC3CCCC3)CC2)cc1,Percent Effect,"30.3 µM, […]",22.19%
CCS(=O)(=O)c1ccc(N2CCC(NC(=O)CCC(C)C)CC2)cc1,Percent Effect,"30 µM, 30.03 µM",63.78%
CCNC(=O)NC1CCN(c2ccc(S(=O)(=O)CC)cc2)CC1,Percent Effect,"30.3 µM, […]",12.14%
CCS(=O)(=O)c1ccc(N2CCC(NC(=O)C(C)SC)CC2)cc1 (stereo not drawn),Percent Effect,"30.3 µM, […]",27.86%
CC(=O)NCCNCc1cn(CCN2CCSCC2)nc1C,Percent Effect,"30.3 µM, […]",28.55%
CN1C[C@H]2CN(Cc3cccc(OC(F)(F)F)c3)CCN2C1=O,Percent Effect,"30.3 µM, […]",-1.989%
O=C(Cc1cc2c(cc1Br)OCCO2)NC1CCS(=O)(=O)C1 (stereo not drawn),Percent Effect,"30.3 µM, […]",5.517%
CC(=O)c1ccc(C(=O)N2C[C@@H]3CC[C@H](C2)N(Cc2ccccc2)C3)s1,Percent Effect,"30.3 µM, […]",9.144%
COc1cc(F)cc(CNC(=O)Nc2ccn(CC(F)F)n2)c1,Percent Effect,"30.3 µM, […]",16%
NCC1Cc2cc(-c3cncc(C(=O)N4CCCCC4)n3)cc(F)c2O1 (stereo not drawn),Percent Effect,"30.3 µM, […]",-28.1%
Cc1cc2c(c(-c3cnccn3)c1)OC(CN)C2 (stereo not drawn),Percent Effect,"30.3 µM, […]",26.74%
Cc1cc2c(c(-c3cncc(C(=O)N4CCCC4)n3)c1)OC(CN)C2 (stereo not drawn),Percent Effect,"30.3 µM, […]",74.06%
NCC1Cc2cc(-c3cncc(C(=O)N4CCOCC4)n3)cc(Cl)c2O1 (stereo not drawn),Percent Effect,"30.3 µM, […]",7.347%
NCC1Cc2cc(Cl)cc(-c3cncc(C(=O)N4CCCCC4)n3)c2O1 (stereo not drawn),Percent Effect,"30.3 µM, […]",74.83%
Cc1cc2c(c(-c3c[nH]c(C)n3)c1)OC(CN)C2 (stereo not drawn),Percent Effect,"30.3 µM, […]",38.87%
CC(C)n1cc(N2CC(C(=O)N3CCN(C)CC3)CC2=O)cn1 (stereo not drawn),Percent Effect,"30.3 µM, […]",26.64%
O=C(c1cncc(Br)c1)N1CCCc2ccc(F)cc21,Percent Effect,"30.3 µM, […]",14.67%
CCc1c(C)nn(CC(=O)NC(C(=O)O)c2c(C)n[nH]c2C)c1C (stereo not drawn),Percent Effect,"30.3 µM, […]",12.75%
Cc1ccc(CN(C)Cc2cc(C3CC3)[nH]n2)c(O)n1,Percent Effect,"30.3 µM, […]",5.894%
Cc1nn(C)cc1S(=O)(=O)N[C@@H]1CC[C@@H](n2ccnc2C)[C@@H]1O,Percent Effect,"30.3 µM, […]",-29.93%
CN1CCC/C1=N\S(=O)(=O)c1ccc(NC(=O)c2ccco2)cc1,Percent Effect,30 µM,-21.5%
CCNC(=O)[C@@H]1C[C@@H](NC(=O)c2cccnc2O)CN1Cc1ccsc1,Percent Effect,"30 µM, 30.03 µM",19.61%
CCNC(=O)[C@@H]1C[C@H](NC(=O)c2cncnc2C)CN1Cc1ccsc1,Percent Effect,"30.3 µM, […]",37.2%
CCNC(=O)[C@@H]1C[C@@H](NC(=O)c2cnc[nH]c2=O)CN1Cc1ccsc1,Percent Effect,"30.3 µM, […]",54.56%
CC(=O)Cn1ncc(N2CCOCC2)cc1=O,Percent Effect,"30.3 µM, […]",4.61%
Fc1ccc(CN2CCCC(c3cc4ncccc4[nH]3)C2)cc1 (stereo not drawn),Percent Effect,"30.3 µM, […]",-0.4017%
CCOc1ccc(CN2CCCC(c3cc4ncccc4[nH]3)C2)cc1 (stereo not drawn),Percent Effect,"30.3 µM, […]",54.07%
CC(=O)Nc1ccc(CN2CCCC(c3cc4ncccc4[nH]3)C2)cc1 (stereo not drawn),Percent Effect,"30.3 µM, […]",40.95%
O=C(CC1NC(N2CCc3ccccc32)=NC1=O)Nc1ccc(Cl)cc1 (stereo not drawn),Percent Effect,"30.3 µM, […]",9.68%
Cc1nc(O)cc(CCNc2nccc(CCC(F)(F)F)n2)n1,Percent Effect,"30.3 µM, […]",19.16%
CC(Cn1ccnc1)NC(=O)N1CCN(Cc2ccsc2)CC1 (stereo not drawn),Percent Effect,30 µM,56.49%
CC(Cn1ccnc1)NC(=O)N1CCN(Cc2ccncc2)CC1 (stereo not drawn),Percent Effect,30 µM,-0.977%
CC(Cn1cccn1)NC(=O)N1CCN(Cc2ccsc2)CC1 (stereo not drawn),Percent Effect,"30.3 µM, […]",0.9675%
CN1C(=O)CC(C(=O)O)C12CCN(c1ccc3c(n1)CCCC3)CC2 (stereo not drawn),Percent Effect,"30.3 µM, […]",21.03%
CCn1ncnc1C(C)NC(=O)C1CCN(C2CCCCC2)CC1 (stereo not drawn),Percent Effect,"30.3 µM, […]",10.97%
CCn1ncnc1C(C)NC(=O)C1CCN(C(C)C)CC1 (stereo not drawn),Percent Effect,"30 µM, 30.03 µM",5.618%
CCn1ncnc1C(C)NC(=O)C1CCN(C(=O)COC)CC1 (stereo not drawn),Percent Effect,"30 µM, 30.03 µM",54.19%
CC(=O)NC(C)(C)C(=O)Nc1ncc(Cc2ccc(C)c(F)c2)s1,Percent Effect,"30 µM, 30.03 µM",11.96%
Cc1nn(C)c(C)c1-c1ccnc(N(C)Cc2nc(C(C)C)no2)n1,Percent Effect,"30.3 µM, […]",52.75%
Cc1nn(C)c(C)c1-c1ccnc(N(C)Cc2noc(C(C)C)n2)n1,Percent Effect,"30.3 µM, […]",46.51%
Cc1nn(C)cc1-c1ccnc(N(C)Cc2noc(C(C)C)n2)n1,Percent Effect,"30.3 µM, […]",19.89%
CCc1nc(CN(C)C2CCN(CCC(=O)N3CCCCC3)C2)no1 (stereo not drawn),Percent Effect,"30.3 µM, […]",22.94%
Fc1cnc(N2CCn3cc(CNc4ccccn4)nc3C2)nc1.O=C(O)C(F)(F)F.O=C(O)C(F)(F)F,Percent Effect,"30 µM, 30.03 µM",-20.21%
O=C(O)C(F)(F)F.O=C(c1ccc[nH]1)N1CCn2cc(CN3CCCC3)nc2C1,Percent Effect,"30 µM, 30.03 µM",-3.456%
O=C(Cc1ccc(F)cc1)N1CCn2cc(Cn3cccn3)nc2C1.O=C(O)C(F)(F)F,Percent Effect,"30 µM, 30.03 µM",-23.45%
O=C(O)C(F)(F)F.O=C(c1ccc[nH]1)N1CCn2cc(Cn3cccn3)nc2C1,Percent Effect,"30.3 µM, […]",51.47%
